PubChem BioAssay AID1345083 (National Center for Advancing Translational Sciences (NCATS), 2018)
The whole screen tested about 94,000 compounds, of which about 6,200 (6.6%) were called active. A call without a number means that no potency is given here. About 31% were inconclusive and are not listed. The sample holds actives, similar compounds and a random draw of the others, so the mix is not that of the screen. Calls follow the shape of the dose curve; as a rule, active = well fitted inhibition curve with a large enough effect; inconclusive = small, poorly fitted or top-dose-only effect; inactive = flat fitted curve, though single readings scatter.

test: Cytotoxic Profiling in HEK 293 Cell Line of Diverse Libraries Using Quantitative High-Throughput Screening; settings: HEK 293 viability, ATP luminescence (CellTiter-Glo), 48-72 h; series mostly up to 115 µM; also: nearly all actives have a fitted effect of over 60% in size
Summary of the method: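 qHTS cytotoxicity; HEK 293, 250 cells/well; compound pinned; 48 or 72 hr, 37 degree Celsius, 5% CO2, 95% humidity; CellTiter-Glo, 10 min RT; luminescence (ATP).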
Potency is read from the fitted curve at half-maximal effect.

Row | Structure (SMILES) | Potency
1 | COc1ccc(-n2c(=O)c(C(=O)NCC3CC3)nc3cccnc32)cc1 | inactive
2 | COc1ccc(S(=O)(=O)N2CCc3c(C(=O)NCc4ccncc4)cccc32)cc1 | 35.5 µM (active)
3 | COCC(=O)N1CCN(C(=O)c2cccc(-c3ccc(OC)nn3)c2)CC1 | inactive
4 | O=C1OCCN1C1CCN(S(=O)(=O)c2ccccc2)CC1 | inactive
5 | O=C(Cn1cccc1-c1nc(-c2ccc(F)cc2)no1)Nc1cc(F)cc(F)c1 | inactive
6 | Cc1nsc(NC(=O)N2CCC(CO)CC2)n1 | inactive
7 | O=C1N2CCCC2CN1C1CCN(Cc2ccsc2)CC1 (stereo not given) | inactive
8 | COc1ccc2nc(C[C@@H]3C[C@@H](C(C)C)[C@H](CNC(=O)CC(C)(C)CC(=O)O)C=C3C)[nH]c2c1 | inactive
9 | CCOC(=O)c1cccc(NC(=O)c2ccc3c(c2)N(C)C2CCCCN2C3=O)c1 (stereo not given) | 35.5 µM (active)
10 | O=C(Nc1cccc(C(F)(F)F)c1)O[C@@H]1CO[C@H]2[C@@H]1OC[C@@H]2Nc1nccc(-c2ccc3c(c2)OCO3)n1 | 50.1 µM (active)
11 | Brc1cccc(-c2noc(-c3nc(-c4ccncc4)no3)n2)c1 | inactive
12 | CC(=O)N1CC(CO)C2(CCN(C(=O)c3ccccc3Cl)CC2)C1 (stereo not given) | inactive
13 | COCc1nc(C2CCN(C(=O)c3ccoc3)C2)no1 (stereo not given) | inactive
14 | COc1ccc(NC(=O)Cn2c(C)ccc(NS(=O)(=O)c3ccccc3)c2=O)cc1 | inactive
15 | CC1(C)[C@H](Cc2cc(CC3CCCCC3)on2)C[C@@H]1NC(=O)C1CCC1 | 35.5 µM (active)
16 | CCCNC(=O)N1CCCC1c1nc(C2CCOCC2)no1 (stereo not given) | inactive
17 | Cc1ccc(CNC(=O)c2ccc3c(c2)N(C)C2CCCCN2C3=O)cc1C (stereo not given) | inactive
18 | Cc1noc(C)c1[S+](=O)([O-])N1CCCC(c2nnc3n2C(C(=O)O)CC3)C1 (stereo not given) | inactive
19 | CCNC(=O)N1CCC(n2c(C)cnc2C2CC2)CC1 | inactive
20 | OCc1ccc(-c2cc(-c3cccnc3)c3cncn3c2)cc1 | inactive
21 | COC(=O)[C@@H]1Cc2ncn(Cc3ccc(OC)cc3)c2CN1S(C)(=O)=O | inactive
22 | COC(=O)c1n[nH]c2c1CN(C(=O)[C@H]1CCC[C@@H](O)C1)CC2 | inactive
23 | Cc1cnc(C2CC2)n1C1CCN(C(=O)C(C)C)CC1 | inactive
24 | O=C1CN(Cc2ccc(-c3ccccc3)cc2)CCN1c1cc(Cl)ncn1 | 31.6 µM (active)
25 | O=C(Nc1ccccc1)N1CCN2C(=O)N(Cc3ccc(F)cc3)C[C@H]2C1 | inactive

Row | Structure (SMILES) | Potency
26 | CN(CC1CCOC1)C(=O)c1ccccc1Br (stereo not given) | inactive
27 | COc1ccc(-c2nc(C)nc3c2CN([S+](C)(=O)[O-])CC3)cc1 | inactive
28 | CC(C)c1nnc(C2CN(C(=O)c3ccc4ccccc4n3)CC23CCOCC3)o1 (stereo not given) | inactive
29 | CC(=O)c1cc(CN2CCN(c3nnc(C(F)(F)F)s3)CC2)cs1 | inactive
30 | Cc1oc2c(c1C(=O)NC1CCN(C)CC1)CN(C)CC2 | inactive
31 | COC[C@H]1C[C@@H](NC(=O)c2cc(C)oc2C(F)(F)F)[C@H](O)[C@@H]1O | inactive
32 | O=C(c1ccc(C(F)(F)F)cc1)N1CCC2(C1)C(=NC1CCCC1)NC(=O)N2c1cccnc1 (stereo not given) | inactive
33 | CCc1cc(=O)n(CC(=O)Nc2cccc(C(C)=O)c2)c(-c2ccccc2)n1 | 25.1 µM (active)
34 | Cc1cnc(C(=O)N2CC[C@H](CO)[C@H](N(C)C)C2)cn1 | inactive
35 | CC1(C)[C@H](Cc2cc(-c3ccccc3)on2)C[C@@H]1NS(C)(=O)=O | 89.1 µM (active)
36 | Cc1ccc(CS(=O)(=O)N2CCC(C3CCNC3)CC2)cc1C (stereo not given) | 89.1 µM (active)
37 | CNC(=O)c1cc(C2CC2)nc2c1c(C1CCN(C(=O)C(C)C)C1)nn2C (stereo not given) | inactive
38 | CCc1ccc(CNC(=O)C2c3ccccc3CC(=O)N2C(C)C)cc1 (stereo not given) | inactive
39 | O=S(=O)(c1ccccc1)N1CCC(CCOc2ccccc2)C1 (stereo not given) | 79.4 µM (active)
40 | COc1ccc(N2CC(c3noc(-c4ccc(C(C)(C)C)cc4)n3)CC2=O)cc1 (stereo not given) | 44.7 µM (active)
41 | CCOC(=O)[C@H]1[C@@H](O)C(=O)N(Cc2ccccc2)C12CCN([S+](C)(=O)[O-])CC2 | inactive
42 | CN1c2cc(C(=O)N3CCC(C(N)=O)CC3)ccc2C(=O)N2CCCCC21 (stereo not given) | inactive
43 | CN1CCC(N2CCC[C@H]2c2nc(-c3ccc(OC4CCCCC4)nc3)no2)CC1 | 28.2 µM (active)
44 | O=C(NC1CCCN(c2nc3ncccc3o2)C1)c1ccc(F)cc1 (stereo not given) | inactive
45 | C=C(C)CCC(C)N1CCC(N2CCC(C(=O)NCc3ccccn3)CC2)CC1 (stereo not given) | inactive
46 | CC(=O)N1CCC(N[C@H]2C[C@@H](Cc3cc(CN(C)c4ccccc4)on3)C2(C)C)CC1 | 70.8 µM (active)
47 | COc1ccc(CCNC(=O)C2CC(=O)N(c3n[nH]c4cccc(F)c34)C2)cc1 (stereo not given) | inactive
48 | CCOc1ccc(NC(=O)c2ccc3c(c2)N(C)C2CCCN2C3=O)cc1 (stereo not given) | inactive
49 | CCC(C(=O)NCCn1ccn2nc(-c3ccc(F)cc3)cc2c1=O)c1ccccc1 (stereo not given) | 20 µM (active)
50 | CN(CCNC(=O)C1CCCN(S(C)(=O)=O)CCC(=O)NCC1)C1CCCCC1 (stereo not given) | inactive
